Data: the supplement of paper PMC8726507
A number with no mark means an inactive call.

tested on: Plasmodium falciparum NF54-HGL (transmission to Anopheles stephensi); assay: percentage of barcode signal found in uninfected mosquitoes (transmission-blocking activity); higher = stronger blocking of transmission to mosquito, active = 80 or more; conditions: 10 µM; gametocyte preincubation time 24 h; readout time post-feed 8 days
Procedure: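 The mixture was fed to Anopheles stephensi in 96-well plates as blood meals tagged with DNA-barcoded Asaia bacteria. Eight days later, mosquitoes were classed infected or uninfected by luminescence (mean + 5 SD of unfed controls). Barcodes were quantified by Luminex MagPlex-TAG in the pooled uninfected and infected Asaia cultures, background-corrected, and the score is % of barcode signal in uninfected mosquitoes = 100*Iu/(Iu+Ii).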

SMILES	percentage of barcode signal found in uninfected mosquitoes
Nc1ncnc2[nH]nc(Cc3cccc4ccccc34)c12	67.8%
CC1CS(=O)(=O)CCN1/N=C/c1ccc([N+](=O)[O-])o1 (stereo not given)	91.3% (active)
Cc1nnc(NC(=O)c2cn(-c3ccccc3)nc2-c2ccccc2C)o1	81% (active)
N=C(N)c1ccc(-c2cc(-c3ccccc3)on2)cc1	33.2%
CC(C)n1ncc2c(C(=O)NCC(c3cccs3)N3CCOCC3)cc(-c3ccccc3)nc21 (stereo not given)	29.6%
Cc1[nH]c2ccccc2c1C(c1cccs1)N1CCN(C)CC1 (stereo not given)	43.7%
O=S(=O)(c1ccc(Cl)cc1)N1CCN(C(=S)NCc2ccco2)CC1	29.2%
N#Cc1nc(-c2ccccc2F)oc1NCCc1ccccc1	1.26%
Cc1cc(C(=O)Nc2ccc(-c3ccccc3)cc2)no1	64%
O=C(Nc1ccc(F)c(-c2nc3cc(-c4ccccc4)cnc3[nH]2)c1)N1CCCC1	35.5%
COc1ccc(N(CCc2cccc(C)n2)C(=O)C2CCCCC2)cc1	29.5%
COc1ccc(C2=NN(C3CCCCCC3)C(=O)[C@@H]3CC=CC[C@H]23)cc1OCCCCOc1ccc(-c2nn[nH]n2)cc1	63.6%
Cc1ccc(NC(=O)CC2COc3ccccc3O2)cc1Cl (stereo not given)	38.8%
CC[C@@H]([C@H](C)O)n1ncn(-c2ccc(N3CCN(c4ccc(OC[C@@H]5CO[C@@](Cn6cncn6)(c6ccc(F)cc6F)C5)cc4)CC3)cc2)c1=O	42.4%
O=C(c1ccc(NCCO)cc1)C1C[C@H]1c1ccc(Cl)cc1 (stereo not given in full)	39.6%
O=C(NCc1ccoc1)N1CCN(Cc2ccc3c(c2)OCO3)CC1	25.5%
O=C(NCCN1CCCC1)c1cc(NCCCCN2CCC(F)(F)CC2)nc2ccc(Cl)cc12	91.2% (active)
CCOc1ccc2cc(-c3nn(C(C)(C)C)c(N)c3C(N)=O)cnc2c1	71.5%
Nc1nccc2ccc(-c3ccc4nccn4c3)cc12	92.9% (active)
CC1COC2(CCN(c3nc(=O)c4cc(C(F)(F)F)cc([N+](=O)[O-])c4s3)CC2)O1 (stereo not given)	26.7%
O=C(NC1=NCCS1)c1sc2cc(F)ccc2c1Cl	5.7%
COc1ccccc1CNC(=O)c1cc(C2CC2)nc2c1cnn2C(C)C	62.8%
CC(=O)NC[C@H]1CN(c2ccc(N3CCSCC3)c(F)c2)C(=O)O1	24.7%
CC(C)(C)c1cc(C(=O)Nc2cccnc2)cc(C(=O)Nc2cccnc2)c1	41.8%

same assay, conditions: 20 µM; gametocyte preincubation time 24 h; readout time post-feed 8 days

SMILES	percentage of barcode signal found in uninfected mosquitoes
CC1(COc2ccc(N3CCC(Oc4ccc(OC(F)(F)F)cc4)CC3)cc2)Cn2cc([N+](=O)[O-])nc2O1 (stereo not given)	39.6%
COc1cc(C2=NCCN2)cc2cc(-c3ccc(C4=NCCN4)cc3)oc12	95.1% (active)
NC(=O)c1cc(-c2ccsc2)ccc1OCCOc1ccccc1	12.1%
COc1cc(OC)cc(C(=O)NCC2Cc3cc(Cl)cc(-c4ccncc4)c3O2)c1 (stereo not given)	1.01%
c1ccc(Oc2ccc(-c3cc(CN4CCOCC4)[nH]n3)cc2)cc1	3.15%
CN1CCC(NCc2cccc(-c3ccc(S(=O)(=O)NCc4ccccc4)cc3)c2)CC1	98.6% (active)
COc1ccc(S(=O)(=O)Nc2ccc(CN3CCN(C(=O)c4cccc(C#N)c4)CC3)cc2)cc1	8.68%
O=C(Nc1cnc2ccccc2c1)c1cccc(-n2cnnn2)c1	21.3%
CC(C)(C)OC(=O)N1CCN(c2cc(-c3ccc(Oc4ccccc4)cc3)n[nH]2)CC1	39.8%
Clc1ccc(Cl)c(CO[C@H]2CCCC[C@@H]2n2ccnc2)c1	19.9%
Cc1cc(C)nc(-n2nc(C)cc2Nc2ccccc2)n1	80.5% (active)
O=C(NCCN1CCCC1)c1cc(NCCN2CCOCC2)nc2ccc(Cl)cc12	88% (active)
CC(C)=CCC/C(C)=C\CNCCNC1C2CC3CC(C2)CC1C3 (stereo not given)	81.8% (active)
CNC(=O)C1Cc2c([nH]c3cc(Cl)ccc23)C2(CCN(CCc3ccccc3)CC2)N1 (stereo not given)	87.5% (active)
COc1ccc(Oc2ccc([C@@H](C)N(C)c3ncc4c(N)nc(N)nc4n3)cc2)cc1	72.1%
COc1cc(NC(=O)Cc2nn(C)c(=O)c3ccccc23)ccc1Cl	9.49%
